Experimental data as given in ChEMBL document CHEMBL4513216, “Probing the Open Global Health Chemical Diversity Library for Multistage-Active Starting Points for Next-Generation Antimalarials” (ACS Infect Dis, 2020).
Hit rate of the full screen: of about 69,000 compounds, about 8,600 (12%) showed an effect of 50% or more. What follows is part of a selection rich in strong results, with near analogues and random picks from the rest.

system: Plasmodium berghei; experiment: Screen against P. berghei liver stage (PbLuc), transformed with Luciferase, at 10uM; type: functional, HepG2; details: tested at 10 uM

Compound	INHIBITION [%]
Cc1ccc(NC2CCN(C(=O)c3ccc(C(N)=O)s3)CC2)nn1	42
Cc1nn(CCc2nnc(NCC(C)C)s2)c(C)c1Br	7.38
COc1ncccc1C(=O)N1CC[C@H]2C[C@H](c3ccncn3)O[C@@H]2C1	52
CCc1nccn1CCC(=O)N1CCCC1c1ccc(F)cc1 (stereo not given)	29.4
Cc1nnc2n1CCN(C(=O)c1cc(Br)c(Cl)[nH]1)C2	18.85
CN(C)CCN(Cc1ccc(Cl)cc1)C(=O)c1ccncc1	10.6
Cc1cc(C(=O)N2CCc3ncnc(-c4cnn(C)c4)c3CC2)no1	0.618
O=c1[nH]c2c(c(=O)n1C1CCCCC1)CCC2Nc1ccc(Cl)cc1 (stereo not given)	46.5
CC(C)c1nn(C)c(Cl)c1CNC1CCOc2ccccc21 (stereo not given)	53.3
O=C1CC2(CCN(C(=O)c3ccncc3)CC2)Oc2c(Cl)cc(Cl)cc21	-29
CC(C)c1nc(C2CCCN2C(=O)c2cc(Cl)c[nH]2)no1 (stereo not given)	6.09
O=C(c1ccco1)N1C[C@@H]2CN(c3ccccn3)C[C@@H]2C1	5.04
O=C(NCc1ccccn1)[C@]12COC[C@H]1CN(Cc1ccccc1F)C2	-13.2
CC(C)c1nccc(CN2CCC(O)(CN3CCCCC3)C2)n1 (stereo not given)	32.5
NC(=O)CN1CCC(c2noc3cc(F)ccc23)CC1	18.7
Cc1ccc(S(=O)(=O)N2C[C@H]3C[C@H](NC(=O)c4cc[nH]n4)[C@H]3C2)cc1	64.1
Cc1cccc(N(CC(=O)N2CCCCC2)Cc2ccno2)c1	36.2
CCN(CC)S(=O)(=O)N(C)Cc1ccncc1	69.7
CN(C)CCNC(=O)Cn1cnc2cc(NC(=O)C3CC3)ccc21	4.48
CCC1=N[C@@]2(CC[C@@H]3CN(C(=O)NCc4ccccc4)C[C@@H]32)C(=O)N1C	25
CN(C)[C@@H]1CCN(C(=O)c2cccn2C)[C@H]1Cc1cnn(C)c1	57.9
CNC(=O)c1ccc(CN(C)c2ccc(C(F)(F)F)cn2)cc1	58.3

Compound	INHIBITION [%]
C[C@H](c1ccc(Cl)cc1)n1c(C2CC2)n[nH]c1=O	24.4
Cc1cnn(C2CCCN(C(=O)c3ccc4c(c3)CCC4)C2)c1 (stereo not given)	40.2
c1cnc(NC2COC3(CCN(Cc4cc[nH]n4)CC3)C2)nc1 (stereo not given)	26.3
Cc1nc(C)n(CC2CCCN2c2ncnc3sc(C)c(C)c23)n1 (stereo not given)	-11.6
CN(C)CCN1C(=O)CCCC12CCCN(Cc1cccs1)C2 (stereo not given)	-3.58
Cc1ccc(N(C)[C@@H]2CC[C@@H]3CN(C(=O)CC4CCOCC4)C[C@@H]32)nn1	-16
CC(C)OCCOCc1cccc(NC(=O)NCC(=O)N(C)C)c1	44.4
CO[C@@H]1CCN(C(=O)c2ccccn2)[C@H]1Cc1ccccc1	-15.1
O=C(NCc1ccc(N2CC=CC2)cc1)Nc1nnc(C2CC2)s1	3.87
Cn1cc(CC2CCN(C(=O)NCc3cn4ccsc4n3)C2)cn1 (stereo not given)	19.7
Cc1cc(C)nc(NC2CCCN(CCCc3ccccc3)C2)n1 (stereo not given)	31.1
c1cnc(N2C[C@H]3CC[C@@H](C2)N(Cc2ccsc2)C3)nc1	15.7
CCN(CC)CCn1c(NC(=O)c2scnc2C)nc2ccccc21	59
CCN(Cc1ccco1)C(C)c1nc(C(C)C)no1 (stereo not given)	-165
CCS(=O)(=O)c1ccc(N2CCC(NC(=O)C3CCCCC3)CC2)cc1	37.7
CN1CCCCC1c1ncc2c(n1)CCN(Cc1ccc(F)cc1)C2 (stereo not given)	24.4
Cc1nn(CC(=O)N2CCN(Cc3cn(C)nc3C)CC2)cc1Br	51
N#Cc1cccc(CN2CCN(Cc3cscn3)CC2)c1	66.4
O=C(NCCN1CCCCC1)c1ccn(-c2ccccc2)n1	19.6
CCCc1noc2ncc(C(=O)N3CCCC3c3cnn(C)c3)cc12 (stereo not given)	-29.1
O=C(CN1CCOc2ccccc2C1)NCc1cc2n(n1)CCCNC2	12.9
O=C(NCCC1CN(Cc2c[nH]cn2)CCO1)c1ccccc1O (stereo not given)	18.6

Compound	INHIBITION [%]
CCc1cccc(C)c1NC(=O)c1ccccc1N(C)S(C)(=O)=O	25.8
c1cnc(-c2noc(C3CN(Cc4ccc5c(c4)CCO5)C3)n2)nc1	27.5
COc1ccnc(N2CCC3(CCCN(C(C)C)C3=O)C2)n1 (stereo not given)	48.8
O=C(c1ccnnc1)N1C[C@@H](OCc2cccnc2)[C@H]2OCCC[C@H]21	37.1
Cc1cc(C)n(-c2ccc(CNCc3ccc(OC(C)C)cc3)cn2)n1	53.5
Cc1cc(N2CCCC2c2cncc(N(C)C)n2)ncn1 (stereo not given)	14.7
Cc1csc(N2CCCN(CCC(=O)NC(N)=O)CC2)n1	9.54
O=C1Cc2cc(NC(=O)N3CCCN(Cc4cccs4)CC3)ccc2N1	42.7
O=c1cc(N2CCOCC2)cnn1CCc1ccc(F)cc1	-0.529
CSc1ncn(-c2nc(N(C)C)nc(N(C)C)n2)n1	21.2
Cn1nc(N2CCCC(C(=O)Nc3nc4ccccc4[nH]3)C2)ccc1=O (stereo not given)	51
COCCOCCC(=O)N1CCC(c2ccccc2C)C1 (stereo not given)	55.2
CC(SCc1cc(Br)cc2cccnc12)C(N)=O (stereo not given)	58.1
CC(CNC(=O)c1ccn(-c2ccc(F)cc2)n1)Cn1cccn1 (stereo not given)	39.6
CNC(=O)c1ccc2c(c1O)OC(C)(C)C2	30
CC(C)=CCN1C[C@@H]2CC[C@H]1CN(C(=O)Cn1c(C)cc(C)nc1=O)C2	-35
c1ccc2c(c1)CCN(c1ncnc3sc4c(c13)CCNC4)C2	38.2
CC(C)Nc1ncnc2c1CCN(C(=O)c1ccc[nH]1)CC2	70.7
Cc1nc(C2CCCN2CC(=O)NCCc2ccc(Cl)cc2)no1 (stereo not given)	44.1
O=C(NC1CC1)C1=CC2(CCN(CCO)CC2)c2ccccc21	28.4
CCn1cc2c(n1)CN(Cc1ccc(F)cc1)CC2COCC1CC1 (stereo not given)	70.7
CC(=O)N1CCCC1c1nccc(C)n1 (stereo not given)	21.6

Compound	INHIBITION [%]
O=C([C@H]1CC[C@@H]2[C@@H](CCN2c2ncccn2)O1)N1CCCCO1	-13.2
COCCn1ccc2ccc(C(=O)O)cc21	-19.6
COc1ccc(-c2ccc(C3CNCCO3)nc2)cc1 (stereo not given)	91.6
O=C1[C@H]2CN(c3cnccn3)C[C@H]2CN1CC1CC1	51.2
NC(=O)CCN1CCc2onc(-c3ccccc3F)c2C1	-62.1
CC(O)c1cn(Cc2ccc(Cl)cc2Cl)nn1 (stereo not given)	7.92
CCn1cc(C(=O)NCc2csc(C3CC3)n2)c(C)n1	67
Clc1ccc(-n2cnnc2CCCN2CCOCC2)cc1	15.6
CCCc1nc(CN2CCOC(Cn3cncn3)C2)cs1 (stereo not given)	5.9
Cc1ccccc1C(=O)CN1C(=O)c2ccccc2CS1(=O)=O	10.1
CN(Cc1ccc(-n2cccn2)cc1)C(=O)CCC(F)(F)F	35.1
CC(C)c1nc(CN(C)S(=O)(=O)c2cccs2)cs1	55.4
O=C(c1ccsc1)N1CCc2ncc(Cn3cncn3)n2CC1	62.5
Cn1cc(CCNC(=O)N2CCCC(Cc3nccn3C)C2)cn1 (stereo not given)	33
O=c1cc(Cn2cncn2)nc2n1CCCN(Cc1ccsc1)C2	12.7
Cc1ccc(N2CC[C@]3(O)CCN(CCN4CCCC4=O)C[C@@H]3C2)nn1	-2.25
Cc1nc(C(C)C)sc1C(=O)N1CCC(N2CCSCC2)CC1	1.86
CN(C(=O)c1cc(F)ccc1F)[C@@H]1CC[C@@H](O)[C@@H]1O	2.55
Fc1cccc(-c2nccnc2C2CCCNC2)c1 (stereo not given)	8.72
CC(C)c1nc(C2CCCN2CCS(=O)(=O)c2ccccc2)no1 (stereo not given)	-12.6
Cc1n[nH]c(C)c1C1COCCN1C(=O)Cc1cccc(F)c1 (stereo not given)	16.8
Cc1cc(N(C)C)nc(N(C)Cc2csc(C)n2)n1	-3.35

Compound	INHIBITION [%]
c1cnc2c(c1)cc([C@H]1CCCO1)n2CCN1CCCCC1	35.3
CC(=O)N1CCCN(c2cc(C3CN(C)CCO3)nc(C)n2)CC1 (stereo not given)	36.4
COCCCNC(=O)CN(C)C(C)c1nc(C)no1 (stereo not given)	14.6
O=C(NCCSc1ccccc1)[C@H]1CNC[C@@H](C(=O)N2CCOCC2)C1	-1.09
C=C(C)Cn1c(=O)nc(N)c2c(-c3ccc(OC)cc3)csc21	33.2
CC(NC(=O)N1CCNC(=O)CC1)c1c(F)cccc1Cl (stereo not given)	-36.75
CCOc1nnc(CN2CCC(c3nc4ccccc4[nH]3)CC2)s1	-35.9
O=C(c1ccncc1)N1CCCn2c(CN3CCCCC3)nnc2C1	31.8
CCN(Cc1ccncc1)C1CCN(c2ccccc2)C1=O (stereo not given)	-13.1
Cn1cc2c(n1)C(CNCc1ccco1)OCC2 (stereo not given)	15.4
CCN(CC)S(=O)(=O)N1CCCC(c2ccc(C(=O)O)cc2)C1 (stereo not given)	36.8
Cc1ccc(N2C[C@H](C(=O)NCC3CC3)[C@@H]3CCO[C@@H]3C2)nn1	42.7
COc1ccc(OCCc2nnc(NC(C)=O)s2)cc1	20.9
CC(C)CCN1C2(CCN(C(=O)CN(C)C)C2)c2ccccc2S1(=O)=O (stereo not given)	21.4
COCCN(Cc1sccc1C)C(=O)c1c(O)cccc1F	-15.6
O=C1CCN(C(=O)NCCCc2ccc(Cl)cc2Cl)CCN1	-12.1
CN(Cc1nccn1C)C1CCCN(CCCc2ccccc2)C1 (stereo not given)	43.7
CC(OCc1ccccc1)C(=O)NCc1ccc(N(C)C)cc1 (stereo not given)	33.3
Cc1cnn(CC2CN(c3nnc(C)c(C)c3C#N)CCO2)c1 (stereo not given)	15.635
COc1ccnc(N(C)Cc2csc(C)n2)n1	-62.7
O=C(CCc1nc2cc(Br)cnc2[nH]1)NCCN1CCOCC1	-7.28
CCN(CC)CCCNc1nccc(-c2cn(C)nc2C)n1	43.9
